Test results as given in PubChem BioAssay AID624364 (Broad Institute, 2012).
Entries with a potency or affinity are not part of this list. Activity calls are given as the source filed them.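 The calls were made as follows: active = compounds lowering ATP signal whose fitted half-maximal concentration is at most twice the top tested dose; inconclusive = flat fit with 30 to 70% loss, or bad fit; inactive = the rest.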

test: A375 melanoma cell viability loss, dose response, counter-screen for MITF inhibitor project, CellTiter-Glo luminescence, dry powder, set 4 (AID 624364); settings: CellTiter-Glo ATP luminescence, 24 h; series mostly up to 35 µM

SMILES | outcome
C=CCNC1=C(NCC=C)C(=O)c2ccccc2C1=O | inactive
C=CCNC1=C(NCCCN2CCOCC2)C(=O)c2ccccc2C1=O | inactive
O=C(NC1=C(N2CCN(c3ccccc3)CC2)C(=O)c2ccccc2C1=O)c1ccccc1 | inactive
CN1CCN(C2=C(NS(=O)(=O)c3cccs3)C(=O)c3ccccc3C2=O)CC1 | inactive
COc1ccc(C2=C(NC(=O)c3ccc(OC)cc3-c3cccc(OC)c3)C(=O)c3ccccc3C2=O)cc1 | inactive
